Assay [1] is described as follows: NCI Yeast Anticancer Drug Screen. Data for the rad50 strain (AID 155).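 Also: 0% = growth of vehicle-only cultures of the same strain.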 The note with it: S. cerevisiae rad50 strain growth inhibition, stronger effect = higher value. The essentials: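 Cells are treated with compound, grown, and their growth is then scored against vehicle-only cultures of the same repair-deficient yeast strain.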
The nature of assay [2]: NCI Yeast Anticancer Drug Screen. Data for the mec2-1 strain (AID 157). The note with it: S. cerevisiae mec2-1 strain, stronger effect = higher value. The method in brief:
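Compounds were applied to mec2-1 yeast cells. Their growth was then compared with that of vehicle-treated cultures to give growth inhibition.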

A short description of assay [3]: NCI Yeast Anticancer Drug Screen. Data for the sgs1 mgt1 strain (AID 161).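 Also: 0% = growth of cultures given vehicle only.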 The note with it: S. cerevisiae sgs1 mgt1 strain, stronger effect = higher value. The essentials: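 This yeast growth screen uses a strain with defined DNA-repair lesions; compound-treated growth is compared with vehicle-treated growth.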
Assay [4] can be described thus: NCI Yeast Anticancer Drug Screen. Data for the cln2 rad14 strain (AID 165).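 Also: 0% = growth equal to vehicle treated cultures.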 The note with it: S. cerevisiae cln2 rad14 strain, stronger effect = higher value. The essentials:
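Strain: cln2 rad14 yeast, altered in cell cycle control and DNA damage repair. Read-out: growth inhibition vs vehicle.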

A short description of assay [5]: NCI Yeast Anticancer Drug Screen. Data for the bub3 strain (AID 167). The note with it: S. cerevisiae bub3 mutant strain, stronger effect = higher value. The essentials:
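Part of a panel of yeast mutants defective in DNA damage repair or cell cycle regulation. Each strain is grown with compound, and inhibition is calculated relative to solvent-treated cultures.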

Assay [6] in a line: NCI Yeast Anticancer Drug Screen. Data for the mlh1 rad18 strain (AID 175). The note with it: S. cerevisiae mlh1 rad18 strain growth inhibition, stronger effect = higher value. The essentials: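 A repair-deficient yeast strain is exposed to test compound, and growth is scored relative to vehicle-treated controls.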
Setting [7] is: at 5.0 µM (retest, dose inferred, filed as 0.5).
Where [8] appears, read: at 50.0 µM (retest, dose inferred, filed as 5.0).

“And” between values parts separate entries of the source, which are not always exact repeats. Equal values may be shown once. This is part of a sample that, as a whole, favours compounds with a hit. Of some 79,000 tested, about 15% had one in any assay. Some compounds were tested as several samples or in several runs, with calls that do not always agree. The source made the active and inactive calls. Rule as the data show it: active = growth inhibition above about 70%; inactive = the rest.

For the compound `NNc1nc2ccccc2s1`, the growth inhibition is 14% (inactive) in assay [1] (setting [7]); 34% (inactive) in assay [1] (setting [8]); 1.3% (inactive) and 47.8% (inactive) in assay [1] (at 50.0 µM); 10% (inactive) in assay [2] (setting [7]); 32% (inactive) in assay [2] (setting [8]); -37% (inactive) and 42.6% (inactive) in assay [2] (at 50.0 µM). The growth inhibition in assay [3] (setting [7]) was 2% (inactive); in assay [3] (setting [8]), 38% (inactive); in assay [3] (at 50.0 µM), 4.4% (inactive) and 72.5% (active); in assay [4] (setting [7]) it was 8% (inactive); in assay [4] (setting [8]) it was 3% (inactive); in assay [4] (at 50.0 µM), 0.55% (inactive) and 8.6% (inactive). Besides, the growth inhibition was 19% (inactive) in assay [5] (setting [7]); 45% (inactive) in assay [5] (setting [8]); 9.15% (inactive) and 89.6% (active) in assay [5] (at 50.0 µM); 37% (inactive) in assay [6] (setting [7]); 64% (inactive) in assay [6] (setting [8]); -7.35% (inactive) and 88.2% (active) in assay [6] (at 50.0 µM).

For the compound `c1cc2c3c(c1)ccc1cccc(c13)COC2`, the growth inhibition in assay [1] (setting [7]) is -21% (inactive) and -2% (inactive); in assay [1] (setting [8]), 10% (inactive) and 85% (active); in assay [1] (at 50.0 µM) it was 86.3% (active) and 98% (active); in assay [2] (setting [7]), -6% (inactive) and 9% (inactive); in assay [2] (setting [8]), -8% (inactive) and 75% (active); in assay [2] (at 50.0 µM) it was 51.1% (inactive) and 96.7% (active). Moreover, the growth inhibition in assay [3] (setting [7]) is -4% (inactive) and -10% (inactive); in assay [3] (setting [8]) it was 20% (inactive) and 58% (inactive); in assay [3] (at 50.0 µM), 47.5% (inactive) and 95.8% (active); in assay [4] (setting [7]) it was -42% (inactive) and 4% (inactive); in assay [4] (setting [8]), -7% (inactive) and 27% (inactive); in assay [4] (at 50.0 µM), 69.2% (inactive) and 96.5% (active). Also, the growth inhibition was -13% (inactive) and -12% (inactive) in assay [5] (setting [7]); 10% (inactive) and 65% (inactive) in assay [5] (setting [8]); 88.2% (active) and 94.9% (active) in assay [5] (at 50.0 µM); -19% (inactive) and -11% (inactive) in assay [6] (setting [7]); 9% (inactive) and 89% (active) in assay [6] (setting [8]); 56.5% (inactive) and 98.2% (active) in assay [6] (at 50.0 µM).

`Nc1nccnc1C(=O)O`: the growth inhibition in assay [1] (setting [7]) is -166% (inactive); in assay [1] (setting [8]) it was -152% (inactive); in assay [1] (at 50.0 µM) it was -12.1% (inactive) and 7.75% (inactive); in assay [2] (setting [7]), -49% (inactive); in assay [2] (setting [8]), -52% (inactive); in assay [2] (at 50.0 µM) it was 20.9% (inactive) and 0.9% (inactive). Also, the growth inhibition in assay [3] (setting [7]) was -63% (inactive); in assay [3] (setting [8]) it was -61% (inactive); in assay [3] (at 50.0 µM), -2.45% (inactive) and 6.3% (inactive); in assay [4] (setting [7]), -59% (inactive); in assay [4] (setting [8]), -54% (inactive); in assay [4] (at 50.0 µM), 67.5% (inactive) and 5.6% (inactive). Further, the growth inhibition was -74% (inactive) in assay [5] (setting [7]); -75% (inactive) in assay [5] (setting [8]); 18.8% (inactive) and -1.75% (inactive) in assay [5] (at 50.0 µM); -145% (inactive) in assay [6] (setting [7]); -108% (inactive) in assay [6] (setting [8]); 11.6% (inactive) and 8.25% (inactive) in assay [6] (at 50.0 µM).

With `CC(C)c1ccc(C=Nc2ccc(SSc3ccc(N=Cc4ccc(C(C)C)cc4)cc3)cc2)cc1`, the growth inhibition in assay [1] (setting [7]) was 44% (inactive); in assay [1] (setting [8]) it was -7% (inactive); in assay [1] (at 50.0 µM), 73.7% (active); in assay [2] (setting [7]), 26% (inactive); in assay [2] (setting [8]), 1% (inactive); in assay [2] (at 50.0 µM), 49.4% (inactive). Also, the growth inhibition is 57% (inactive) in assay [3] (setting [7]); -5% (inactive) in assay [3] (setting [8]); 57.6% (inactive) in assay [3] (at 50.0 µM); 5% (inactive) in assay [4] (setting [7]); -13% (inactive) in assay [4] (setting [8]); 12.2% (inactive) in assay [4] (at 50.0 µM). Moreover, the growth inhibition in assay [5] (setting [7]) was 13% (inactive); in assay [5] (setting [8]), 1% (inactive); in assay [5] (at 50.0 µM) it was 66.9% (inactive); in assay [6] (setting [7]) it was 25% (inactive); in assay [6] (setting [8]) it was -11% (inactive); in assay [6] (at 50.0 µM), 76.4% (active).

On to `O=C(O)c1c2ccccc2nc2[nH]c(=O)[nH]c(=O)c12`, for which the growth inhibition in assay [1] (setting [7]) is -1% (inactive); in assay [1] (setting [8]) it was -3% (inactive); in assay [1] (at 50.0 µM), 3.3% (inactive) and 23.4% (inactive); in assay [2] (setting [7]), -2% (inactive); in assay [2] (setting [8]), -2% (inactive); in assay [2] (at 50.0 µM), -5.05% (inactive) and 33.4% (inactive). Besides, the growth inhibition is -6% (inactive) in assay [3] (setting [7]); -3% (inactive) in assay [3] (setting [8]); -4.45% (inactive) and 24.3% (inactive) in assay [3] (at 50.0 µM); 0% (inactive) in assay [4] (setting [7]); 6% (inactive) in assay [4] (setting [8]); 62.9% (inactive) and -0.85% (inactive) in assay [4] (at 50.0 µM). Moreover, the growth inhibition was -1% (inactive) in assay [5] (setting [7]); -5% (inactive) in assay [5] (setting [8]); 7.1% (inactive) and 34% (inactive) in assay [5] (at 50.0 µM); 0% (inactive) in assay [6] (setting [7]); -4% (inactive) in assay [6] (setting [8]); -1.9% (inactive) and 15.7% (inactive) in assay [6] (at 50.0 µM).

With `O=C1OC2=C(c3ccccc3)CCCC2C1=O` (stereo not drawn), the growth inhibition in assay [1] (setting [7]) was -1% (inactive); in assay [1] (setting [8]) it was 88% (active); in assay [1] (at 50.0 µM), 83% (active) and -7.3% (inactive); in assay [2] (setting [7]), 3% (inactive); in assay [2] (setting [8]) it was 89% (active); in assay [2] (at 50.0 µM) it was 78.5% (active) and 4.7% (inactive). Also, the growth inhibition in assay [3] (setting [7]) is 1% (inactive); in assay [3] (setting [8]) it was 69% (inactive); in assay [3] (at 50.0 µM), 93.8% (active) and -3.3% (inactive); in assay [4] (setting [7]), -3% (inactive); in assay [4] (setting [8]), 94% (active); in assay [4] (at 50.0 µM), 92.5% (active) and 0.1% (inactive). Moreover, the growth inhibition was 0% (inactive) in assay [5] (setting [7]); 93% (active) in assay [5] (setting [8]); 85.4% (active) and -6.2% (inactive) in assay [5] (at 50.0 µM); 0% (inactive) in assay [6] (setting [7]); 93% (active) in assay [6] (setting [8]); 91.7% (active) and 3.8% (inactive) in assay [6] (at 50.0 µM).
